High-throughput results deposited in PubChem by Broad Institute.
Shown are actives, neighbours in structure and some others; about 3.1% of the full set was active somewhere.
RAD52 inh – blocks human RAD52 DNA annealing. P43351. recombinant RAD52 DNA annealing, FRET fluorescence. inhibition, % at 18.7 µM. 360,000 tested, 0.46% active. AID 651710;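 active = every replicate showing at least 50% inhibition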
RAD54 inh – RAD54 (human) branch migration inhibition; 360,000 tested, 0.14% active; inhibition, % at 10.4 µM; RAD54 Holliday junction branch migration, FAM/BHQ fluorescence; Q92698; AID 602329;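 active = mean normalized replicate activity at least 40 and at least half of replicates scoring 40 or more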;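 also: inhibitors cause a drop in the FAM fluorescence signal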
dFosB activator – activators of mouse delta FosB homodimer. 340,000 tested, 0.99% active. purified delta FosB, TAMRA-CDK5 oligo fluorescence polarization; percent of positive-control signal above neutral wells. P13346. activation, % at 25 µM;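 active = mean activation above about 17%, with every replicate also reaching it, limit read from the data, passing the limit was not always enough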
MLL AF4-AF9 inh – inhibitors of human MLL-AF4/AF9 interaction; inhibition, % at 10 µM; 350,000 tested, 0.47% active; AlphaScreen, biotin-AF4 peptide binding to FLAG-AF9;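 active = every replicate reaching a set inhibition limit, whatever the replicate mean, cut at about 25% in these data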
Target sequence (P42568 whole entry, looked up): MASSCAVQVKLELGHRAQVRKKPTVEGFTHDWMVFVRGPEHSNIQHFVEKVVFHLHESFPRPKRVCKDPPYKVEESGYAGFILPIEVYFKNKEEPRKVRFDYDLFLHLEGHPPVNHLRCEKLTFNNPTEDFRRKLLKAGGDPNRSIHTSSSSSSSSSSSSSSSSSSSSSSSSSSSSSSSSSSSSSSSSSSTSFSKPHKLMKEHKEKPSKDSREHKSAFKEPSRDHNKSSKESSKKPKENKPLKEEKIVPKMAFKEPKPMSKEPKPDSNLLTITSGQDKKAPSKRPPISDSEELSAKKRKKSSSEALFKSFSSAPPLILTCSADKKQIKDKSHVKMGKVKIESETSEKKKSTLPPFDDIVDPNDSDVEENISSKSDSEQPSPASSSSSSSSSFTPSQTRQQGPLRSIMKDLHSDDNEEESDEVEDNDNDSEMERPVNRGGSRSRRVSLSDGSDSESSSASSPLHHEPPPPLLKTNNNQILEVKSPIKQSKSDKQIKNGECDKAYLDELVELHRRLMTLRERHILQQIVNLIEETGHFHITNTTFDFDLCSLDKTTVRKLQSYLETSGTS
DENV2 CPE rescue – DENV2-induced cell death inhibition | DENV2-infected cells, cytopathic effect rescue, plate reader | CPE inhibition, % at 9.99 µM | 350,000 tested, 1.7% active | AID 651640; in the data active = CPE inhibition above about 20%, passing the limit was not always enough; tested in BHK-21 cells
INS-1E GSIS act – GLuc luminescence reporter in INS-1E cells, primary screen for activators of glucose-dependent secretion of insulin; 370,000 tested, 0.61% active; activation, % at 16.6 µM; AID 743287; INS-1E GLuc reporter insulin secretion, 2-3 h;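 active = lowest replicate activation of at least 40%, so every replicate reaches that level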
A number is an active result; n = inactive; u = inconclusive; x = no result shown.

SMILES | RAD52 inh | RAD54 inh | dFosB activator | MLL AF4-AF9 inh | DENV2 CPE rescue | INS-1E GSIS act
C[C@@H]1CN([C@@H](C)CO)C(=O)c2cc(NS(C)(=O)=O)ccc2O[C@@H](C)CCCCO[C@H]1CN(C)S(=O)(=O)c1ccc(F)cc1 | n | n | x | n | 67 | n
COc1ccc(CNC(=O)C2Cc3c(-c4cccc(F)c4)ccnc3O2)cc1OC (stereo not drawn) | n | n | x | n | n | 56.6
C[C@H](NC(=O)c1[nH]cnc1C(=O)Nc1ccccc1)C(=O)OC(C)(C)C | n | n | n | 47 | n | n
CCN1C[C@@H]2[C@@H]3C(=O)N(C)C(=O)[C@@H]3[C@](CC)(C(=O)OC)N2C1=NC | n | n | n | n | n | n
CCc1nc2c(nnn2Cc2ccc(F)cc2)c(=O)[nH]1 | n | n | n | x | x | 60.1
CCc1ccc(C(=O)COC(=O)C(Cc2ccccc2)NC(=O)C2CCC(C)CC2)cc1 (stereo not drawn) | x | n | n | x | x | 48
O=C(c1ccc2c(c1)OCO2)N1CCN(S(=O)(=O)c2ccccc2)CC1 | n | n | n | n | n | 46
CCn1cc(C(=O)O)c(=O)c2cc(F)c(N3CCN(C)CC3)cc21 | n | n | n | n | 28 | n
COC(=O)[C@H]1[C@H](CO)[C@H]2Cn3c(cccc3=O)[C@H]2N1CC1CCOCC1 | n | n | x | n | n | n
C[C@@H]1CN([C@H](C)CO)C(=O)c2cc(NC(=O)CCCN(C)C)ccc2O[C@@H](C)CCCCO[C@H]1CN(C)S(=O)(=O)c1ccccc1 | n | n | x | n | 23 | n
CN(CC(=O)Nc1cccc2ccccc12)C(=O)c1ccc(NC(=O)CC#N)cc1 | n | n | n | n | n | n
COc1ccc(C2=NN(C(=O)CCCC(=O)O)C(c3cccs3)C2)cc1OC (stereo not drawn) | n | x | n | n | n | 104
COC1=C(Nc2ccc(OC)cc2)C(=O)c2ccccc2C1=O | x | x | n | x | x | n
COc1ccc(C(=O)C2CCCN(Cc3cc(C)c(O)c(C)c3)C2)c(OC)c1 (stereo not drawn) | n | n | n | n | n | n
O=S(=O)(c1cccs1)N1CN(C2CCCC2)c2nc3ccccc3nc21 | n | x | x | n | n | n
CCCc1cn(CC[C@H]2CC[C@@H](NC(=O)C3CCCC3)[C@H](CO)O2)nn1 | n | n | x | n | n | n
COc1ccc(NC(=O)Nc2ccc3c(c2)C(=O)N([C@@H](C)CO)C[C@@H](C)[C@H](CN(C)Cc2ccccc2)OCCCC[C@H](C)O3)cc1 | 52.3 | n | x | n | n | n
CC(C)(C)c1ccc(C2CC2C(=O)N/N=C\c2ccc[nH]2)cc1 (stereo not drawn) | n | x | n | n | n | 59.2
Cc1c(Cl)cccc1NC(=O)CSC(C)c1nc2ccccc2c(=O)[nH]1 (stereo not drawn) | n | n | 41 | n | n | n
Cc1ccc(NS(=O)(=O)c2ccc(NC(=O)C3CC3)cc2)cc1C | n | n | n | n | n | n
CO[C@H]1CN(C)C(=O)c2ccc(NC(C)=O)cc2OC[C@@H](C)N(C(=O)c2ccccc2F)C[C@@H]1C | x | n | x | x | x | n
O=C(Nc1ccc(Cl)cc1)N[C@H]1CC[C@@H](CCn2cc(Cc3ccccc3)nn2)O[C@H]1CO | n | n | x | n | 46 | n
CC(=O)NC[C@@H]1[C@H](c2ccc(C3=CCCC3)cc2)[C@H](CO)N1C(=O)NC(C)C | n | n | x | n | n | n
O=CNc1cc(-c2cccc(F)c2)cn2c(-c3ccc(F)cc3)cnc12 | n | n | x | n | n | x
COC(=O)[C@H]1[C@H](CO)[C@H]2Cn3c(ccc(-c4cccc(F)c4)c3=O)[C@H]2N1C(C)=O | n | n | x | n | n | n
SMILES | RAD52 inh | RAD54 inh | dFosB activator | MLL AF4-AF9 inh | DENV2 CPE rescue | INS-1E GSIS act
CC(C)NC(=O)N(C)C[C@@H]1Oc2ccc(NC(=O)Cc3cn(C)c4ccccc34)cc2C(=O)N([C@@H](C)CO)C[C@H]1C | n | n | x | n | 80 | n
C[C@@H]1CN([C@@H](C)CO)C(=O)c2cc(NC(=O)C3CCCCC3)ccc2O[C@@H](C)CCCCO[C@@H]1CN(C)C(=O)c1ccccc1 | n | n | x | n | n | n
CNC[C@H]1Oc2c(NC(=O)c3ccc(-c4nccs4)cc3)cccc2C(=O)N([C@H](C)CO)C[C@@H]1C | n | n | x | n | n | n
CN(C)C(=O)[C@H]1[C@H](CO)[C@H]2Cn3c(ccc(C4=CCCC4)c3=O)[C@@H]1N2CCC(F)(F)F | n | x | x | n | n | n
O=C(COc1ccccc1)Nc1ccc(NC(=O)c2ccco2)cc1 | n | x | n | n | n | n
C[C@@H]1CCCCO[C@@H](CN(C)S(=O)(=O)c2ccccc2)[C@H](C)CN([C@@H](C)CO)C(=O)c2cc(NC(=O)CCCN(C)C)ccc2O1 | n | n | x | n | 26 | n
COc1ccc(NC(=O)COc2ccc3c(c2)OCO3)cc1 | n | n | n | n | n | n
Cc1ccc(-c2nnn(CC(=O)N3CCN(c4nc5ccccc5s4)CC3)n2)cc1 | x | n | n | x | x | 211.1
CC=Cc1ccc2n(c1=O)C[C@@H]1[C@@H](CO)[C@H](C(=O)NCCC)N(Cc3cccnc3)[C@H]21 (mixture of isomers) | n | n | x | n | n | n
O=C(C[C@@H]1C=C[C@H](NC(=O)Cc2ccccn2)[C@H](CO)O1)NCCCN1CCOCC1 | n | n | x | n | 32.6 | n
O=C(c1ccccc1)c1ccccc1N1C(=O)C=CC1=O | n | x | n | n | u | 192.4
N#C/C(=C\c1c[nH]c2ccccc12)C(N)=O | n | x | n | n | n | n
O=C(C[C@@H]1CC[C@@H]2[C@H](COC[C@@H](O)CN2Cc2cc(F)ccc2F)O1)NCc1ccccc1 | n | n | x | n | n | n
N#Cc1sc2nc(N3CCCCC3)c3c(c2c1N)CCCC3 | x | n | n | x | x | 141
O=C(C[C@@H]1C=C[C@@H](NC(=O)CC2CC2)[C@H](CO)O1)NCc1ccccc1 | n | x | x | n | n | n
Cc1ccc2c(=O)cc(C(=O)NC3CCS(=O)(=O)C3)oc2c1C (stereo not drawn) | n | n | n | n | n | 42
N[C@@H]1CC[C@H](CCn2cc(-c3ccccn3)nn2)O[C@H]1CO | n | n | x | n | n | n
O=C1CC(c2ccccc2)Sc2ccccc2N1 (stereo not drawn) | x | n | n | x | x | x
O=[N+]([O-])c1ccc(CNc2ccc(Cl)cc2)s1 | n | n | n | 30.3 | n | n
COc1cccc(-c2ccc([C@H]3[C@H]4CNCC(=O)N4[C@H]3CO)cc2)c1 | n | x | x | n | 22 | n
CCCCCNCc1ccc(OCc2ccc(Cl)nc2)c(OC)c1 | n | x | n | n | 31.4 | x
